# Activity calls are given as the source filed them. Calls come from the whole dose curve; as a rule, active = well fitted curve in the direction sought with a large enough effect; inactive = no such curve, though single readings can be large or run the other way.
# Molecular target: Alpha-galactosidase (Coffea arabica) (UniProt Q42656)
# Test: Counterscreen for Glucocerebrosidase Inhibitors: qHTS Assay for Coffee Bean alpha-Galactosidase at pH 5.9 (AID 998);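 note: plate controls were uninhibited enzyme for no effect and no-enzyme basal signal for full effect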
# Conditions: coffee bean alpha-galactosidase enzyme assay; series mostly up to 76.9 µM; activity, negative = inhibition: at the top concentration
# Summary of the method: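 Green coffee bean enzyme (2 nM final) was incubated with compounds (0.7 nM–77 uM) and 4-methylumbelliferyl alpha-D-galactopyranoside (80 uM) in citrate buffer pH 5.9, 20 min at room temperature. High-pH stop; fluorescence 365/440 nm; AC50 from Hill fits.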
# Alpha-galactosidase (Coffea arabica), sequence (Q42656 whole entry, looked up): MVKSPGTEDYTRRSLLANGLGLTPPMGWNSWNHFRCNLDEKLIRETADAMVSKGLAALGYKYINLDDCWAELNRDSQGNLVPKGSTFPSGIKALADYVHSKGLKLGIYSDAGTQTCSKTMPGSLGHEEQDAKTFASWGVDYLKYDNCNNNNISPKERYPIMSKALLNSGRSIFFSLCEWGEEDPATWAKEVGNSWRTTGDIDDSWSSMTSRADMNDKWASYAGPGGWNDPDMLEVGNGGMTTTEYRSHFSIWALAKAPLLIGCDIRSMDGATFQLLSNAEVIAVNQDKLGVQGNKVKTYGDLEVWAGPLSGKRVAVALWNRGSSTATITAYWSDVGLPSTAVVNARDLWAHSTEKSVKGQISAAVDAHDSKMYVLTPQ
row,SMILES,"activity, negative = inhibition"
1,CCN(CC)CCNC(=O)c1ccc(N)cc1,2% (inactive)
2,CN1C(C(=O)Nc2ccccn2)=C(O)c2ccccc2S1(=O)=O,-3.18% (inactive)
3,CN1CCN(CC(=O)N2c3ccccc3C(=O)Nc3cccnc32)CC1,-0.865% (inactive)
4,CCN(CC)C(=O)c1ccc(O)c(OC)c1,1.43% (inactive)
5,CN1CCC[C@@H]1c1cccnc1,-0.508% (inactive)
6,CCN(CC)CCNC(=O)c1cc(S(C)(=O)=O)ccc1OC,-0.865% (inactive)
7,CCCCCCCCCCCCCCCC(=O)NCCO,-3.45% (inactive)
8,CN1C(C)(C)CCCC1(C)C,0.764% (inactive)
9,O=c1c(-c2ccc(O)cc2)coc2cc(O)cc(O)c12,2.13% (inactive)
10,COc1ccc(C2CNC(=O)C2)cc1OC1CCCC1 (stereo unspecified),-1.66% (inactive)
11,CNCCC=C1c2ccccc2CCc2ccccc21,-2.05% (inactive)
12,CNC[C@H](O)c1cccc(O)c1,2.23% (inactive)
13,NC(=O)c1cnccn1,-0.719% (inactive)
14,COc1cc(NS(C)(=O)=O)ccc1Nc1c2ccccc2nc2ccccc12,2.49% (inactive)
15,C1COC(NC(C2CC2)C2CC2)=N1,2.4% (inactive)
16,N[C@@H](COP(=O)(O)O)C(=O)O,-0.521% (inactive)
17,CCOC(=O)c1cnc2c(cnn2CC)c1NN=C(C)C,0.507% (inactive)
18,NC(N)=NC(=O)Cc1c(Cl)cccc1Cl,1.9% (inactive)

row,SMILES,"activity, negative = inhibition"
1,CN(C)C(=O)Oc1ccc[n+](C)c1,0.057% (inactive)
2,CC(=O)O[C@H]1C(=O)[C@@]2(C)[C@H]([C@H](OC(=O)c3ccccc3)[C@]3(O)C[C@H](OC(=O)[C@H](O)[C@@H](NC(=O)c4ccccc4)c4ccccc4)C(C)=C1C3(C)C)[C@]1(OC(C)=O)CO[C@@H]1C[C@@H]2O,-11.7% (inactive)
3,CN1[C@@H]2CC[C@H]1CC(OC(c1ccccc1)c1ccccc1)C2 (stereo partly specified),-3.42% (inactive)
4,Cc1nc2c([nH]1)c(=O)n(C)c(=O)n2Cc1ccco1,-1.62% (inactive)
5,CN(C)CCOC(=O)COc1ccc(Cl)cc1,-0.36% (inactive)
6,CCN(CC)CCOC(=O)c1ccc(N)cc1,0.594% (inactive)
7,NCCCCCC(=O)O,-0.111% (inactive)
8,CC(C)NNC(=O)c1ccncc1,-2.28% (inactive)
9,O=C(O)CCCCCCCC(=O)O,0.277% (inactive)
10,CCO/C([O-])=N/c1c[n+](N2CCOCC2)no1,-1.51% (inactive)
11,CN=C(NC#N)NCCSCc1nc[nH]c1C,-0.272% (inactive)
12,NCCCNCCSP(=O)(O)O,1.7% (inactive)
13,O=c1[nH]c(=O)n([C@H]2C[C@H](O)[C@@H](CO)O2)cc1Br,-0.605% (inactive)
14,NC(N)=Nc1nc(CSCC/C(N)=N/S(N)(=O)=O)cs1,1% (inactive)
15,COc1ccc2[nH]cc(CCNC(C)=O)c2c1,-1.06% (inactive)
16,Cc1cnc(NC(=O)C2=C(O)c3ccccc3S(=O)(=O)N2C)s1,-1.8% (inactive)
17,FC(F)(F)c1ccccc1-n1ccnc1,-1.38% (inactive)
18,CC(C)Cc1ccc(C(C)C(=O)O)cc1 (stereo unspecified),3.72% (inactive)
